In article PMC7862700, “An all-to-all approach to the identification of sequence-specific readers for epigenetic DNA modifications on cytosine”:

What was measured:
Experiment in all cases: DAPPL (digital affinity profiling via proximity ligation, sequencing); 10 mM Tris-HCl pH 7.5, 50 mM NaCl, 1 mM DTT, 4% glycerol, room temperature, 30 min; GST-TFs on glutathione beads, 16-mer random dsDNA library, 0.1% formaldehyde crosslink after washing; high values mean tight binding
ERG = molecular target: T1, ERG (Homo sapiens, UniProt P11308 1-479); conditions: protein: recombinant; tags: N-terminal GST; dsDNA, one strand shown
T1 sequence: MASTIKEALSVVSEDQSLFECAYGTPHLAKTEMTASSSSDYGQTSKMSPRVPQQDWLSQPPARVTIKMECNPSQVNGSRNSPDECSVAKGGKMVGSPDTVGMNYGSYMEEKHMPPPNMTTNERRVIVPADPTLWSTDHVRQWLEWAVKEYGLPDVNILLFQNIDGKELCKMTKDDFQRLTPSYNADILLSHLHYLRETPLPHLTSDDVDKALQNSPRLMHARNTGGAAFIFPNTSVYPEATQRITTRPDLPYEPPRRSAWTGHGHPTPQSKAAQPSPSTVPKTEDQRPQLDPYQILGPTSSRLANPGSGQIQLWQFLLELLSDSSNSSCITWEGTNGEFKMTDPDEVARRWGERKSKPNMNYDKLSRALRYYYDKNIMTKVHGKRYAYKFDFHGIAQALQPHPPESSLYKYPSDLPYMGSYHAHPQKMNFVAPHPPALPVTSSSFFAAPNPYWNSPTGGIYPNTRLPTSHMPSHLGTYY
Procedure, shortened: (§1)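 After expression in yeast as GST fusions, human transcription factors were bound to glutathione beads, DNA-barcoded and mixed with a tag-only sample. The pools were incubated with 200 nmole of a 16-mer random double-stranded DNA library in Tris/NaCl/DTT/glycerol buffer (30 min, room temperature), washed and crosslinked with 0.1% formaldehyde. Proximity ligation with BsaI/T4 ligase ran for 1 h at 37 °C, before PCR amplification and sequencing on an Illumina NextSeq500. Binding signal is a hexamer's read frequency for a factor divided by its frequency for the tag-only sample.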

FEV = molecular target: T2, FEV (Homo sapiens, UniProt Q99581 1-238); conditions: protein: recombinant; tags: N-terminal GST; dsDNA, one strand shown
T2 sequence: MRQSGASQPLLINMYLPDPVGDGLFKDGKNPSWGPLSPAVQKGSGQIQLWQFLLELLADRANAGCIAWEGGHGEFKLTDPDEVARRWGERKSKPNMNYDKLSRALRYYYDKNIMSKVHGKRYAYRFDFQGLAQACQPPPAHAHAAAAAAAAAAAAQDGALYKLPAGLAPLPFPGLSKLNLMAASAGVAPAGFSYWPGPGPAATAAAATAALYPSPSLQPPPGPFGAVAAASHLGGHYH
Procedure, shortened: as §1

HSF1 = HSF1 (Homo sapiens, UniProt Q00613 1-529); conditions: protein: recombinant; tags: N-terminal GST; chain copies: 3; dsDNA, one strand shown
Sequence of HSF1 (Q00613 whole entry): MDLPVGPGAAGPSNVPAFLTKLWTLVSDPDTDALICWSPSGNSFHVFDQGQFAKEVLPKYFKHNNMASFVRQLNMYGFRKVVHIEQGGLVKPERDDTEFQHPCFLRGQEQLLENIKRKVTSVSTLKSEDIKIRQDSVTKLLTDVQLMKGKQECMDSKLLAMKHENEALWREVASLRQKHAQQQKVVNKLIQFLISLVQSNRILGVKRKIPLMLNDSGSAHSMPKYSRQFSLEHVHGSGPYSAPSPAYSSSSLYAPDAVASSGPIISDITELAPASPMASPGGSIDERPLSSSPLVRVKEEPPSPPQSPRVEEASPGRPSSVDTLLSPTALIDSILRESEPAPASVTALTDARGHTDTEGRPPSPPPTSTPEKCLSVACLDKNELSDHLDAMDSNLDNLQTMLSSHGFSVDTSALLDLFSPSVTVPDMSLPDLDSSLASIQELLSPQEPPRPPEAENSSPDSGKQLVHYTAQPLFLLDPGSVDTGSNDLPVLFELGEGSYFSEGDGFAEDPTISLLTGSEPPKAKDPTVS
Procedure, shortened: as §1

ELF3 = molecular target: T3, ELF3 (Homo sapiens, UniProt P78545 1-371); conditions: protein: recombinant; tags: N-terminal GST; dsDNA, one strand shown
T3 sequence: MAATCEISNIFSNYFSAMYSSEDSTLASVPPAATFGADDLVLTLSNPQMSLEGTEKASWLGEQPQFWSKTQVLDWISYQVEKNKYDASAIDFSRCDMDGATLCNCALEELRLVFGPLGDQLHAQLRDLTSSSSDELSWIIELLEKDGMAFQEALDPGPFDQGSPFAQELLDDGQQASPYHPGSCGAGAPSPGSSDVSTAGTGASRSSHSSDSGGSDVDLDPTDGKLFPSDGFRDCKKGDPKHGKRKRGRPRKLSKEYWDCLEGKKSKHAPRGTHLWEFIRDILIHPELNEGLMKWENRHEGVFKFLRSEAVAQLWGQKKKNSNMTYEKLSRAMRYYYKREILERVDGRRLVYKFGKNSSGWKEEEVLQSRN
Procedure, shortened: as §1

CRX = CRX (Homo sapiens, UniProt O43186 1-299); conditions: protein: recombinant; tags: N-terminal GST; dsDNA, one strand shown
Sequence of CRX (O43186 whole entry): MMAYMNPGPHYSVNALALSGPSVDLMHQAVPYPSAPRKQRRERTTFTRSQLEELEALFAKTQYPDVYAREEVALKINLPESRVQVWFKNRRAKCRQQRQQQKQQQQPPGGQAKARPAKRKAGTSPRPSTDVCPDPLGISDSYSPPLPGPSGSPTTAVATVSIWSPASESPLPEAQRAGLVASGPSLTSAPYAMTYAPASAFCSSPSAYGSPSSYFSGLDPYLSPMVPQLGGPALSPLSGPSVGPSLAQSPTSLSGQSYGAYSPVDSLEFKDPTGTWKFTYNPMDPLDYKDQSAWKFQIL
Procedure, shortened: as §1

SPDEF = molecular target: T4, SPDEF (Homo sapiens, UniProt O95238 1-335); conditions: protein: recombinant; tags: N-terminal GST; dsDNA, one strand shown
T4 sequence: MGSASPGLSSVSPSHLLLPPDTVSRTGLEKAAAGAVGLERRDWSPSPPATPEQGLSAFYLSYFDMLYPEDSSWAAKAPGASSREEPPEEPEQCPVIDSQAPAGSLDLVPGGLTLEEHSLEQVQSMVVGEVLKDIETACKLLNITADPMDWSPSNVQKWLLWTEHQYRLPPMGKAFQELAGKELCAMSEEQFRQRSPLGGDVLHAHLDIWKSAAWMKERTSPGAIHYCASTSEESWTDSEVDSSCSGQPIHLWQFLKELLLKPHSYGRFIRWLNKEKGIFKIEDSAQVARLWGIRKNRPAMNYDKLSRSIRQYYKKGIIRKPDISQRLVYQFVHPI
Procedure, shortened: as §1

ELF5 = molecular target: T5, ELF5 (Homo sapiens, UniProt Q9UKW6-2 1-255); conditions: protein: recombinant; tags: N-terminal GST; dsDNA, one strand shown
T5 sequence: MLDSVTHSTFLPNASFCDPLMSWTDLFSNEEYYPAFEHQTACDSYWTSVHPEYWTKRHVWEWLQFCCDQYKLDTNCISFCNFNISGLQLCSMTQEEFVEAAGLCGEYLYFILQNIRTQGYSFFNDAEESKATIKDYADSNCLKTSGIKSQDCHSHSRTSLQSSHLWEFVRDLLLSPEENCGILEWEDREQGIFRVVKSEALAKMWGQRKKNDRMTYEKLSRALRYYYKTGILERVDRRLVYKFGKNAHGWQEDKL
Procedure, shortened: as §1

ETV3 = molecular target: T6, ETV3 (Homo sapiens, UniProt P41162-2 1-143); conditions: protein: recombinant; tags: N-terminal GST; dsDNA, one strand shown
T6 sequence: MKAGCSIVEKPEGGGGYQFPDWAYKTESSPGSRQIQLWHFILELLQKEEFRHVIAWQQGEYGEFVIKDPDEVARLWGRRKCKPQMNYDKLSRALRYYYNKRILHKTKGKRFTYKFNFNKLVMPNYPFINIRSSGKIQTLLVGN
Procedure, shortened: as §1

ETV2 = molecular target: T7, ETV2 (Homo sapiens, UniProt O00321 1-342); conditions: protein: recombinant; tags: N-terminal GST; dsDNA, one strand shown
T7 sequence: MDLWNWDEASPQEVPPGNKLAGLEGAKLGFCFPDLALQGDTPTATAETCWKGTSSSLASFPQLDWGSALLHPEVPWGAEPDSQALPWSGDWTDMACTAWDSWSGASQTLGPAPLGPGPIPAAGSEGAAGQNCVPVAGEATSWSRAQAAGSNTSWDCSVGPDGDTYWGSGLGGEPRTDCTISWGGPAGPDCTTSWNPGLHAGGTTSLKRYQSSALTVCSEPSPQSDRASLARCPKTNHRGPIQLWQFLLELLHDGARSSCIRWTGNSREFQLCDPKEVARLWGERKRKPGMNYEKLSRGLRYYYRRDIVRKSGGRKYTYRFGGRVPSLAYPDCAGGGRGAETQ
Procedure, shortened: as §1

SPI1 = SPI1 (Homo sapiens, UniProt P17947 1-270); conditions: protein: recombinant; tags: N-terminal GST; dsDNA, one strand shown
Procedure, shortened: as §1

Sequence	binding signal (ERG)	binding signal (FEV)	binding signal (HSF1)	binding signal (ELF3)	binding signal (CRX)	binding signal (SPDEF)	binding signal (ELF5)	binding signal (ETV3)	binding signal (ETV2)	binding signal (SPI1)
CGGATT	1 fold enrichment (6-mer frequency, TF over GST control)	1.44 fold enrichment (6-mer frequency, TF over GST control)	1.56 fold enrichment (6-mer frequency, TF over GST control)	1.01 fold enrichment (6-mer frequency, TF over GST control)	2.48 fold enrichment (6-mer frequency, TF over GST control)	1.42 fold enrichment (6-mer frequency, TF over GST control)	1.01 fold enrichment (6-mer frequency, TF over GST control)	1.04 fold enrichment (6-mer frequency, TF over GST control)	–	–
CAGATC	–	–	1.09 fold enrichment (6-mer frequency, TF over GST control)	–	1.13 fold enrichment (6-mer frequency, TF over GST control)	1.07 fold enrichment (6-mer frequency, TF over GST control)	–	–	1.02 fold enrichment (6-mer frequency, TF over GST control)	–
GGATAA	–	–	1.2 fold enrichment (6-mer frequency, TF over GST control)	–	1.75 fold enrichment (6-mer frequency, TF over GST control)	–	–	–	–	–
TTCAGA	1.02 fold enrichment (6-mer frequency, TF over GST control)	–	1.09 fold enrichment (6-mer frequency, TF over GST control)	–	1.03 fold enrichment (6-mer frequency, TF over GST control)	1.01 fold enrichment (6-mer frequency, TF over GST control)	–	–	1.08 fold enrichment (6-mer frequency, TF over GST control)	1.04 fold enrichment (6-mer frequency, TF over GST control)
